PubChem BioAssay (NCI)
Compounds without any hit were thinned out: in the full panel of roughly 83,000, 20% have a hit.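 Compound tested at a single concentration for 48 hours in 96-well plates; a percent growth value below 10 was scored as active.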 Unmarked numbers belong to inactive results. Activity calls are given as the source filed them.

test system: PC-3 prostate; assay: NCI-60 one-dose screen, 48 h (100 = growth as untreated, 0 = no growth, -100 = all killed); details: 10 µM unless noted
Description: Growth inhibition of the PC-3 human tumor cell line is measured as a screen for anti-cancer activity. Cells are grown in 96 well plates and exposed to the test compound for 48 hours. Compounds are tested at a single concentration, which is 10^-5 M for most compounds. The reported endpoint is percent growth (GI% or GIPRCNT), where numbers from 0 - 100% represent growth inhibition, and numbers from -100% - 0 represent cell death. For example, a value of 40 represents 60% growth inhibition. A value of 0 means no net growth occurred over the course of the experiment. A value of -40 indicates 40% of cells at the beginning of the experiment died by the end of the experiment. A value of -100 means all cells are dead at the end of the experiment.
NCI-60 Human Tumor Cell Lines Screen was performed using the standard one-dose NCI protocol, which is described in more detail at https://dtp.cancer.gov/discovery_development/nci-60/default.htm.
Compounds with GIPRCNT values below 10 were considered active. Activity score was based on GIPRCNT using the following formula: […]
Score is 0 for GIPRCNT values of 100 or above, 50 for GIPRCNT values of 0, and 100 for GIPRCNT values of -100.

Q: With `C#CCOc1cc(N(CC)CC)ccc1C(C(=O)NC(C)(C)C)N(C(=O)C1CCc2cc(F)ccc2O1)c1ccccc1Br` (stereo not given) as the compound, how does the growth read?
A: Its growth is 27.3%.

Q: For `CN(C)CCCNC(=O)c1cc(NC(=O)c2cc(NC(=O)c3ccc(C#Cc4ccccc4)cc3)cn2C)cn1C`, which growth is on record?
A: The growth was -30.8% (active).

Q: Which growth does the source give for `COc1ccc(C(=O)/C=C/c2cccc(Br)c2)cc1S(N)(=O)=O` here?
A: The growth was -34.6% (active).

Q: With `CC(=O)/C=C/c1cccc2c1C(=O)NC(C)(c1cc3cc(Br)ccc3oc1=O)N2` (stereo not given) as the compound, how does the growth read?
A: Its growth is 21.6%.

Q: For `N#Cc1c(-c2cccc(O)c2O)cc(-c2ccc3ccccc3c2)[nH]c1=O`, which growth is on record?
A: Its growth is 67.5%.

Q: Which growth does the source give for `COc1ccc(C(=O)/C=C/c2ccc3ccccc3c2)cc1S(N)(=O)=O` here?
A: The growth was -11.9% (active).

Q: How did the growth turn out when `Cc1ccc(-c2nnc3ccc(N/N=C/c4ccccc4)nn23)cc1` was run?
A: Its growth is 89.3%.

Q: Which growth does the source give for `COc1ccc(-c2nc3cc(C)ccc3n2CC(=O)N=Nc2c(O)[nH]c3ccc(Cl)cc23)cc1` here?
A: Its growth is 9.75% (active).

Q: With `O=C(N=Nc1c(O)[nH]c2ccc([N+](=O)[O-])cc12)c1ccc2nc(-c3ccccc3)[nH]c2c1` as the compound, how does the growth read?
A: The growth was 53.3%.

Q: `CCCCSc1nc(Nc2ccc(S(N)(=O)=O)cc2)c(C#N)c(-c2cc(OC)c(OC)c(OC)c2)n1` was tested. Which growth did it give?
A: The growth was 16.7%.

Q: `COc1ccc(-c2nc3cc(C)ccc3n2CC(=O)N=Nc2c(O)[nH]c3ccc(OC)cc23)cc1` was tested. Which growth did it give?
A: The growth was -52.4% (active).

Q: With `CNS(=O)(=O)c1ccc(Nc2ccc(C(F)(F)F)cc2)c(-c2cn(C)cn2)c1` as the compound, how does the growth read?
A: The growth was 57.6%.

Q: How did the growth turn out when `CCOP(=O)(OCCCl)c1nc(-c2ccc(C)cc2)oc1NCc1ccccc1` (stereo not given) was run?
A: The growth was 44.4%.

Q: For `Cc1nc(Nc2ncc(C(=O)Nc3c(C)cccc3Cl)s2)cc(N2CCN(CCCNC(=O)COc3ccc(C4CCC(=O)NC4=O)cc3)CC2)n1` (stereo not given), which growth is on record?
A: The growth was 44.1%.

Q: How did the growth turn out when `COc1ccc(C2(SCCNCc3cc(N(C)C)ccn3)c3ccccc3C=Cc3ccccc32)cc1` was run?
A: Its growth is 13.8%.

Q: `Nc1nc(-c2ccccc2)c(N=Nc2ccc([N+](=O)[O-])cc2Cl)s1` was tested. Which growth did it give?
A: The growth was 77.7%.

Q: For `Cn1cc(NC(=O)c2cc(NC(=O)c3ccc(C#Cc4ccccc4)cc3)cn2C)cc1C(=O)NCCCN1CCOCC1`, which growth is on record?
A: Its growth is 29.8%.

Q: For `S=C(Nc1ccccc1)Nc1ccc(OCc2nc3ccccc3[nH]2)cc1`, which growth is on record?
A: Its growth is 42%.

Q: With `COCOc1cc2c(=O)c(C)c(C(=O)N[C@@H](Cc3ccccc3)C(O)C(=O)NCc3ccccc3)oc2cc1OC` (stereo not given in full) as the compound, how does the growth read?
A: Its growth is 73.4%.

Q: `COc1ccc(C(=O)/C=C/c2cccc(Cl)c2Cl)cc1S(N)(=O)=O` was tested. Which growth did it give?
A: Its growth is 5% (active).

Q: Which growth does the source give for `NS(=O)(=O)c1ccc(-n2cc(-c3cccc(NC(=O)c4cc(C(F)(F)F)cc(C(F)(F)F)c4)c3)nn2)cc1` here?
A: The growth was 52%.

Q: With `COc1ccc(C2=NN(c3ccccc3)C(c3ccc(OCc4ccccc4)c(OC)c3)C2)cc1OC` (stereo not given) as the compound, how does the growth read?
A: The growth was 92.7%.

Q: Which growth does the source give for `N#Cc1c(-c2ccc(Br)cc2)nc2n[nH]c(-c3ccc(Br)cc3)c2c1-c1ccc(C(F)(F)F)cc1` here?
A: The growth was 14.5%.

Q: How did the growth turn out when `COc1c(F)ccc(C(=O)Nc2ccc3nc(NC(=O)C4CCCN(S(=O)(=O)c5cccc(Cl)c5)C4)sc3c2)c1F` (stereo not given) was run?
A: Its growth is 57.7%.

Q: `CC1(C)CC[C@]2(C(=O)O)CC[C@]3(C)C(=CCC4[C@@]5(C)C[C@@H](O)[C@@H]6OC(c7ccccc7Br)OC[C@@]6(C)C5CC[C@]43C)C2C1` (stereo not given in full) was tested. Which growth did it give?
A: The growth was 13.1%.

Q: For `N#Cc1c(-c2cccc3ccccc23)cc(-c2cccc(OCC(=O)O)c2)[nH]c1=O`, which growth is on record?
A: The growth was 91.7%.

Q: Which growth does the source give for `Cc1sc2c(c1C)C(c1ccc(Cl)cc1)=N[C@@H](CC(=O)NCCCCCNC(=O)COc1ccc(C3CCC(=O)NC3=O)cc1)c1nnc(C)n1-2` (stereo not given in full) here?
A: The growth was 11.3%.

Q: With `O=C(O)c1ccc(-c2ccc(/C=N/NC(=O)c3[nH]c4ccc(Br)cc4c3-c3ccccc3)o2)cc1` as the compound, how does the growth read?
A: Its growth is 20.8%.

Q: How did the growth turn out when `CC(C)CSc1nc(NCCc2c[nH]c3ccccc23)c(C#N)c(-c2ccc(F)cc2)n1` was run?
A: The growth was 26.2%.

Q: `O=c1[nH]n(C(=S)N/N=C/c2ccccc2Cl)c(=O)c2ccccc12` was tested. Which growth did it give?
A: Its growth is 22.6%.

Q: For `NC(=S)Nc1cccc(NC(N)=S)c1`, which growth is on record?
A: Its growth is 102%.

Q: Which growth does the source give for `COc1cc2c(c(OC)c1OC)C(=O)CC(c1cccc(NC(=O)c3cccc(NC(=O)[C@H](C)NC(=O)OC(C)(C)C)c3)c1)O2` (stereo not given in full) here?
A: Its growth is 45.6%.

Q: How did the growth turn out when `Cc1ccc(S(=O)(=O)c2nc(S(=O)(=O)c3ccc(C)cc3)c(N3CCC(O)CC3)s2)cc1` was run?
A: The growth was 56.8%.

Q: How did the growth turn out when `CC1(c2cc3cc(Br)ccc3oc2=O)NC(=O)c2c(/C=C/C(=O)OC3CC4CCC3(C)C4(C)C)cccc2N1` (stereo not given) was run?
A: The growth was 36.5%.

Q: How did the growth turn out when `Cc1cc2c(cc1Cl)C(=O)/C(=C/c1ccc(F)cc1)O2` was run?
A: Its growth is 91.1%.

Q: With `COc1ccc(C(=O)/C=C/c2ccc(Oc3nc(Nc4ccc(F)cc4)nc(N(C)C)n3)c(OC)c2)cc1` as the compound, how does the growth read?
A: Its growth is 50.5%.

Q: `COc1ccc(/C=C2\C(=O)Nc3ccc(Cl)cc32)cc1OCc1ccccn1` was tested. Which growth did it give?
A: The growth was 38.3%.

Q: Which growth does the source give for `Cc1ncsc1-c1ccc(CNC(=O)[C@@H]2C[C@@H](O)CN2C(=O)[C@@H](NC(=O)C2(F)CC2)C(C)(C)C)c(OCCOCCOCCOCCOc2nc(Nc3cc(S(C)(=O)=O)ccc3N[C@@H](c3cccc4c3OC(F)(F)O4)c3ncccc3Cl)nc(N3CCNCC3)n2)c1` here?
A: The growth was 71.7%.

Q: With `Cn1cc(-c2nnc(N)nc2-c2c[nH]c3ccccc23)c2cccnc21` as the compound, how does the growth read?
A: Its growth is 57.8%.

Q: How did the growth turn out when `CCCCSc1nc(NCCc2c[nH]c3ccccc23)c(C#N)c(-c2ccccc2)n1` was run?
A: Its growth is 13.2%.
